Screening results deposited in PubChem BioAssay by National Center for Advancing Translational Sciences (NCATS).
A selection: hits, their analogues and other compounds. The true share with any hit is near 8.3%.
HCV inh = blocks hepatitis C virus; Huh7.5.1 HCVcc-Cre infection, luciferase reporter, 44 h; Potency, µM (doses to about 41.8 µM), usual class: inhibitors; actives 3.4% (n = 340,000); AID 651820
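Infectious HCV cell culture screen: compound-treated cells (1,000/well, pre-plated 4 h) are infected with HCVcc-Cre at roughly 0.5 moi and grown 44 h. Infection is quantified by luciferase signal after 15 min substrate incubation at room temperature.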
HCMV inh = inhibitors of human cytomegalovirus. activity change, negative = inhibition, % at 57.5 µM. HFF cells, HCMV-luciferase reporter, 72 h; active compounds read low. actives 4.5% (n = 410,000); in the data active = activity change below about -60%; inconclusive = no clear call, values can overlap the other calls; inactive = above about -39%
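Cell-based, HFFs, 1000 cells/well, 16 h 37C; cpds in DMSO + HCMV-luc, MOI 1 PFU/cell; 72 h 37C; OneGlo luminescence after 5 min RT; norm. to buffer vs Salinomycin 10uM.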
Giardia FBPA inh = blocks Giardia fructose-bisphosphate aldolase activity; A8B2U2; purified Giardia FBPA; Potency, µM (highest dose often 59.6 µM), actives largely listed as inhibitors; actives 0.71% (n = 290,000); AID 2451; note: nearly all actives have a fitted effect of over 55% in size
Target sequence (A8B2U2 whole entry, looked up): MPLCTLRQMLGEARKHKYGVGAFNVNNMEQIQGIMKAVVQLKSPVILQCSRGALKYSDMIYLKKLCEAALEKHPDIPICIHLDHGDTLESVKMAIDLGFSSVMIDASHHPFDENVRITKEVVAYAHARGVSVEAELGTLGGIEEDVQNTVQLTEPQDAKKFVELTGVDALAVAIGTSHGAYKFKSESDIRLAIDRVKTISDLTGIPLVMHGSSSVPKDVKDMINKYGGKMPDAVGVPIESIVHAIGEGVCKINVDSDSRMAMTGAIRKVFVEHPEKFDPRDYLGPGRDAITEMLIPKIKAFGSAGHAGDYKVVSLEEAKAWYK
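Giardia FBPA (40 nM reagent) was preincubated 10 min at RT with compound (up to 57.5 uM final), then substrate plus GAPDH/TPI/NAD/arsenate coupling system with diaphorase/resazurin was added; resorufin fluorescence (525/598 nm) was read after 20 min.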
LASV entry inh = blocks Lassa virus binding to or entry into cells; Lassa virus pseudotype entry inhibition, cell reporter; Potency, µM (series often up to 37.9 µM), actives largely listed as inhibitors; actives 1.2% (n = 300,000); AID 540256; calls by dose curve; tested in HEK293 cells; note: nearly all actives have a fitted effect of over 50% in size
MARV entry inh = Marburg virus entry inhibition. AID 540276. actives 1.8% (n = 300,000). Marburg virus pseudotyped entry inhibition, cell reporter. Potency, µM (highest dose often 37.8 µM), usual class: inhibitors; calls by dose curve; tested in HEK293 cells
FMDV antiviral = blocks foot and mouth disease virus | FMDV antiviral cell-based qHTS | Potency, µM (titrated, usually from 57.9 µM), most hits filed as inhibitors | actives 1.2% (n = 410,000) | AID 1159524; calls by dose curve; tested in HEK293T cells; note: read-out not given here; nearly all actives have a fitted effect of over 45% in size
Each line names hits and unclear results; the compound was inactive in the other large screens. Unless noted, calls come from the whole dose curve; as a rule, active = well fitted curve in the direction sought with a large enough effect; inconclusive = small, poorly fitted or top-dose-only effect, or another doubt; inactive = no such curve, though single readings can be large; an effect the other way counts as inactive or inconclusive.

C=CC[n+]1c(-c2ccc(Cl)cc2Cl)csc1Nc1c(C)n(C)n(-c2ccccc2)c1=O	HCV inh 13µM, HCMV inh -87, LASV entry inh inconclusive, MARV entry inh inconclusive, FMDV antiviral inconclusive
COc1ccccc1Nc1nc(N)nc(CCl)n1	HCV inh 4.47µM, HCMV inh inconclusive, LASV entry inh inconclusive
COC(=O)CCn1c(C)cc(C(=O)COc2ccccc2C(N)=O)c1C	HCV inh inconclusive, MARV entry inh inconclusive, FMDV antiviral 16µM
CC1CC2CCC(O2)C(C)C(=O)OC(C)CC2CCC(O2)C(C)C(=O)OC(C)CC2CCC(O2)C(C)C(=O)OC(C)CC2CCC(O2)C(C)C(=O)O1 (centres undefined)	FMDV antiviral inconclusive (no result: HCV inh, HCMV inh, LASV entry inh, MARV entry inh)
Cc1cc(C)c(S(=O)(=O)N2CCN(C(=O)c3cc(=O)[nH]c4ccccc34)CC2)c(C)c1	none (no result: Giardia FBPA inh, LASV entry inh, MARV entry inh)
Cc1nc(N2CCOCC2)c2nc(-c3ccccc3)n(CC3CCN(C)CC3)c2n1	none (no result: HCV inh, HCMV inh, LASV entry inh, MARV entry inh, FMDV antiviral)
CC(C)NC(=O)c1ccccc1NC(=O)/C=C/c1ccc([N+](=O)[O-])cc1	HCV inh 11µM
Cc1cc(-c2ccc(C(C)C)c(S(=O)(=O)N3CCN(c4ccccn4)CC3)c2)on1	HCV inh 11.2µM, FMDV antiviral inconclusive (no result: LASV entry inh, MARV entry inh)
CCN(CC)CCCCN1c2ccccc2Sc2ccccc21	HCV inh inconclusive, LASV entry inh inconclusive, MARV entry inh 11.2µM, FMDV antiviral inconclusive
CCCCCOc1ccc(NS(C)(=O)=O)cc1	none
CCOC(=O)CSc1nc(CC)nc2ccccc12	none (no result: FMDV antiviral)
COC(=O)c1ccccc1NC(=O)/C=C/c1cc(OC)c(OC)c(OC)c1	HCV inh 5µM, LASV entry inh inconclusive, MARV entry inh inconclusive, FMDV antiviral inconclusive
Cc1ccc(Cn2c(CNC(=O)c3ccc(Cl)c([N+](=O)[O-])c3)nc3cccnc32)cc1	HCMV inh inconclusive (no result: HCV inh, Giardia FBPA inh, MARV entry inh)
O=C(COC(=O)Cc1c(Cl)cccc1Cl)NCc1ccccc1	HCMV inh -68 (no result: HCV inh, Giardia FBPA inh, LASV entry inh, MARV entry inh)
O=C(Nc1ccc2ccccc2c1)c1cccnc1	HCV inh inconclusive, MARV entry inh inconclusive
O=C(COC(=O)c1ccc(O)cc1O)NC1CCCCCC1	HCV inh 12.6µM (no result: Giardia FBPA inh, LASV entry inh, MARV entry inh)
Cc1csc(=Nc2cccnc2)n1Cc1ccco1	HCV inh 0.562µM, LASV entry inh inconclusive
CN(CCCNC(=O)c1cn(C)c2ccc(S(=O)(=O)N(C)C)cc2c1=O)c1ccccc1	HCMV inh -63.9
COC(=O)C1(O)CC(c2ccccc2)C(C(=O)c2ccccc2)N1c1ccc(Br)cc1 (centres undefined)	none (no result: HCV inh, Giardia FBPA inh, LASV entry inh, MARV entry inh, FMDV antiviral)
O=C1C=C2C(=CCOC2O)O1 (centres undefined)	FMDV antiviral 14.1µM (no result: HCV inh, HCMV inh, LASV entry inh, MARV entry inh)
Cc1cc(-c2ccc(Br)s2)nc(-n2cccc2)n1	HCV inh 11µM
COc1ccc(NC(=O)C2=C(C)Nc3nc(SCc4ccc(Cl)cc4)nn3C2c2cccc(OC)c2OC)cc1 (centres undefined)	HCMV inh inconclusive (no result: HCV inh, Giardia FBPA inh, MARV entry inh)
CCOc1cccc2sc(N(CCCN(C)C)C(=O)c3ccc(S(=O)(=O)N(C)c4ccccc4)cc3)nc12	HCV inh inconclusive (no result: LASV entry inh, MARV entry inh)
C[C@@H]1CC2[C@@H]3CC[C@H]4CC(=O)CC[C@]4(C)C3=CC[C@]2(C)[C@@]1(O)C(=O)CO (some centres undefined)	HCV inh inconclusive, HCMV inh -101, FMDV antiviral inconclusive
COc1ccc(S(=O)(=O)N(CC(=O)NCc2ccco2)c2ccccc2OC)cc1	HCMV inh -65
CC(=O)c1cn(C(=O)c2ccc(Cl)cc2)c2ccccc12	HCMV inh -67
CN(C)c1cc(N/N=C/c2ccc(Cl)cc2)nc(N(C)C)n1	HCV inh 7.08µM, HCMV inh inconclusive, Giardia FBPA inh inconclusive, LASV entry inh 11.6µM, MARV entry inh inconclusive
CCOc1cc(/C=C\c2[nH]c(=O)[nH]c(=O)c2[N+](=O)[O-])ccc1OC(C)CC (centres undefined)	HCMV inh -96.7, FMDV antiviral 8.91µM
